IL1B secr inh: qHTS for Inhibitors of Inflammasome Signaling: IL-1-beta AlphaLISA Primary Screen | THP-1 LPS/ATP IL-1B secretion, AlphaLISA, 16 h; active compounds read low | activity change, % at 57.5 µM | 360,000 tested, 4.7% active; in the data active = activity change below about -50%; inconclusive = mostly about -30% to -49%
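THP-1 cells pretreated 1 hr with compounds (up to 57.5 uM final), then stimulated with LPS (250 ng/mL final) plus ATP (1.25 mM final); secreted IL-1B measured by AlphaLISA after 16 hr, decreased signal indicating inhibition.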
HT1080NT lethal: qHTS for induction of synthetic lethality in tumor cells producing 2HG: qHTS for the HT-1080-NT fibrosarcoma cell line | 360,000 tested, 1.6% active | HT-1080-NT fibrosarcoma viability, CellTiter-Glo ATP luminescence, 48 h | Potency, µM (top dose mostly 46.1 µM), without a hit: at the top dose activity, negative = less viability, usual class: cytotoxic | AID 686970, 2013;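 also: NT is the 2HG producing partner of a matched IDH1 knockdown line; potency is read from the fitted curve at half-maximal effect; 0% = DMSO-treated cells and -100% = media-only wells without cells; nearly all actives have a fitted effect of over 55% in size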
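A 48-hour cytotoxicity screen used HT-1080-NT cells plated 2 hours before compound delivery. ATP-based CellTiter-Glo luminescence measured viability, normalized to DMSO and no-cell controls.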
HT1080 IDH1KD tx: qHTS for induction of synthetic lethality in tumor cells producing 2HG: qHTS for the HT-1080-IDH1KD cell line; HT-1080 IDH1 knockdown viability, ATP luminescence, 48 h; Potency, µM (doses to about 46.1 µM), for inactives: top-dose activity, negative = toxicity, actives largely listed as cytotoxic; 360,000 tested, 2% active; AID 686971, 2013;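 also: potency is read from the fitted curve at half-maximal effect; 0% = DMSO wells and -100% = cell-free medium wells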
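HT-1080-IDH1KD cells (IDH1 knocked down), 750/well in RPMI with 5% FBS, treated with compound 48 h at 37 degrees C. Viability by CellTiter-Glo luminescence, normalised to DMSO and no-cell wells; concentration-response curves classed.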
TDP1 cell CPT: qHTS for Inhibitors of human tyrosyl-DNA phosphodiesterase 1 (TDP1): qHTS in cells in presence of CPT | chicken DT40 Tdp1-/-;hTDP1 cells + 20 nM CPT, ATP luminescence, 48 h | Potency, µM (doses to about 46.2 µM), for the others: at the top dose activity change, negative = growth inhibition, usual class: inhibitors | 420,000 tested, 12% active; also: potency is read from the fitted curve at half-maximal effect; nearly all actives have a fitted effect of over 55% in size
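Cell growth measured by CellTiter-Glo luminescence after a minimum 48 h, 37 C compound exposure with 20 nM CPT in Tdp1-knockout DT40 cells stably expressing hTDP1, seeded 400/well; qHTS titration format.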
TDP1 cell noCPT: qHTS for Inhibitors of human tyrosyl-DNA phosphodiesterase 1 (TDP1): qHTS in cells in absence of CPT. 420,000 tested, 15% active. AID 686978, 2013. DT40 Tdp1-/- hTDP1 cells, no CPT, ATP luminescence, 48 h. Potency, µM (top dose mostly 46.2 µM), without a hit: at the top dose activity change, negative = growth inhibition, hits mostly inhibitors; also: potency is read from the fitted curve at half-maximal effect; nearly all actives have a fitted effect of over 55% in size
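Chicken DT40 Tdp1-/- cells complemented with human TDP1, screened without camptothecin (DMSO vehicle only), 400 cells/well. Compounds pin-transferred, cells incubated at 37 °C for at least 48 hr. Growth read as ATP-dependent luminescence (CellTiter-Glo, 30 min at RT).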
Active calls of the source: *; ! = a repeat was not active; [ ] = another dose, or the depositor's remark. Sampled rows, rich in hits. Any-hit rate of the full collection: about 19%. Unless noted, calls follow the shape of the dose curve; as a rule, active = well fitted curve in the direction sought with a large enough effect; inconclusive = small, poorly fitted or top-dose-only effect, or another doubt; inactive = no such curve, though single readings can be large; an effect the other way counts as inactive or inconclusive. Unless noted, % is scaled to controls: 0 for no effect and ±100 for the full control effect.

What do the screens show for `COc1ccc(Cn2cc(CN3CCc4onc(-c5ccccc5OC)c4C3=O)nn2)cc1`?
IL1B secr inh: 27.9; HT1080NT lethal: -1.7%; HT1080 IDH1KD tx: -1.0%; TDP1 cell CPT: 0.5%; TDP1 cell noCPT: -3.2%

Results for CCOC(=O)/C(Sc1nc(-c2ccccc2)cc(-c2ccccc2)c1C#N)=C(\C)O ?
IL1B secr inh: -19.3; HT1080NT lethal: 11.5%; HT1080 IDH1KD tx: 10.3%; TDP1 cell CPT: -22.7%; TDP1 cell noCPT: 29.1µM*

What do the screens show for `Cc1cccc(C(C)C)c1NC(=O)CN(C)Cc1cccc(F)c1`?
IL1B secr inh: -4.5; HT1080NT lethal: -2.3%; HT1080 IDH1KD tx: -9.4%; TDP1 cell CPT: inconclusive; TDP1 cell noCPT: 23.1µM*

Results for CC(C)(C)CC(=O)NCCc1csc(-c2ccccc2)n1 ?
IL1B secr inh: -26.8; HT1080NT lethal: -3.9%; HT1080 IDH1KD tx: -4.1%; TDP1 cell CPT: inconclusive; TDP1 cell noCPT: inconclusive

How did CCNC(=O)C1(C)CCN(C(=O)c2cccc(C(F)(F)F)c2)C1 (centres undefined) do in these assays?
IL1B secr inh: 22.4; HT1080NT lethal: 20.5%; HT1080 IDH1KD tx: inconclusive; TDP1 cell CPT: -0.8%; TDP1 cell noCPT: -0.4%

What do the screens show for `NS(=O)(=O)c1ccc2c(c1)C(=NO)c1cc(S(N)(=O)=O)ccc1-2`?
IL1B secr inh: -5.3; HT1080NT lethal: -0.6%; HT1080 IDH1KD tx: -4.2%; TDP1 cell CPT: 57.4%; TDP1 cell noCPT: -9.0%

Results for CCOC(=O)C1CCCN(S(=O)(=O)c2ccc(Br)s2)C1 (centres undefined) ?
IL1B secr inh: 0.0; HT1080NT lethal: 4.2%; HT1080 IDH1KD tx: -3.9%; TDP1 cell CPT: inconclusive; TDP1 cell noCPT: -14.0%

Results for COC(=O)[C@]12CCCCC=C1N(Cc1ccc3c(c1)OCO3)C(=O)[C@H](CC(=O)NCc1ccccc1)C2 ?
IL1B secr inh: -13.9; HT1080NT lethal: 0.2%; HT1080 IDH1KD tx: -4.9%; TDP1 cell CPT: inconclusive; TDP1 cell noCPT: inconclusive

Results for Cc1nn(C2CCS(=O)(=O)C2)c2nc(C3CC3)cc(C(=O)Nc3cccc(C#N)c3)c12 (centres undefined) ?
IL1B secr inh: inconclusive; HT1080NT lethal: -17.8%; HT1080 IDH1KD tx: -17.8%; TDP1 cell CPT: inconclusive; TDP1 cell noCPT: inconclusive

What do the screens show for `COc1cccc(-c2nc(N3CCCCC3)c3ccccc3n2)c1O`?
IL1B secr inh: inconclusive; HT1080NT lethal: inconclusive; HT1080 IDH1KD tx: inconclusive; TDP1 cell CPT: 25.9µM*; TDP1 cell noCPT: 20.6µM*

How did O=C(O)CCCn1cc(NC(=O)c2c(F)cccc2F)cn1 do in these assays?
IL1B secr inh: 6.9; HT1080NT lethal: 3.9%; HT1080 IDH1KD tx: 27.1%; TDP1 cell CPT: -2.7%; TDP1 cell noCPT: 4.6%

What do the screens show for `O=C1c2ccccc2C(c2nnnn2-c2ccc3c(c2)OCCO3)N1CCc1ccccc1F` (centres undefined)?
IL1B secr inh: 9.4; HT1080NT lethal: -10.2%; HT1080 IDH1KD tx: 0.2%; TDP1 cell CPT: 14.6µM*; TDP1 cell noCPT: inconclusive

How did CC(C)CCCC(C)NC(=O)c1cc(S(=O)(=O)N2CCCCC2)ccc1N1CCOCC1 (centres undefined) do in these assays?
IL1B secr inh: -25.8; HT1080NT lethal: -8.4%[9.24 µM]; HT1080 IDH1KD tx: -11.3%; TDP1 cell CPT: 23.1µM*; TDP1 cell noCPT: 13µM*

How did COC(=O)c1cc(Br)c(=O)n(-c2cc(C)on2)c1 do in these assays?
IL1B secr inh: -3.9; HT1080NT lethal: 19.6%; HT1080 IDH1KD tx: 13.0%; TDP1 cell CPT: -4.6%; TDP1 cell noCPT: -8.8%

Results for O=c1oc2cc(O)ccc2c2ccccc12 ?
IL1B secr inh: -20.6; HT1080NT lethal: 0.7%; HT1080 IDH1KD tx: 8.5%; TDP1 cell CPT: -6.3%; TDP1 cell noCPT: -13.2%

Results for COc1cc(OC)c(-c2nn3c(-c4n[nH]c5c4CCC5)nnc3s2)cc1OC ?
TDP1 cell CPT: inconclusive; TDP1 cell noCPT: 11.2µM*!

How did COc1cc(/C=C2\SC(=N)N(c3ccc(F)cc3)C2=O)ccc1O do in these assays?
IL1B secr inh: 1.9; HT1080NT lethal: inconclusive; HT1080 IDH1KD tx: inconclusive; TDP1 cell CPT: 25.9µM*; TDP1 cell noCPT: 23.1µM*

What do the screens show for `COc1ccc(C(C)=O)cc1COc1ccccc1[N+](=O)[O-]`?
IL1B secr inh: -8.2; HT1080NT lethal: 1.5%; HT1080 IDH1KD tx: -14.9%; TDP1 cell CPT: -11.8%; TDP1 cell noCPT: -1.3%

What do the screens show for `Cc1oc2ncn(CC(C)C)c(=O)c2c1C(=O)NCCc1ccccc1`?
TDP1 cell CPT: inconclusive; TDP1 cell noCPT: 16.4µM*

What do the screens show for `O=C(Nc1cccc(C(=O)Nc2ccc(Br)cc2)c1)c1ccccc1`?
IL1B secr inh: -4.7; HT1080NT lethal: -1.9%; HT1080 IDH1KD tx: -15.4%; TDP1 cell CPT: inconclusive; TDP1 cell noCPT: 11.6µM*

What do the screens show for `Cc1ccc(CC(=O)Nc2nccs2)cc1`?
IL1B secr inh: -2.4; HT1080NT lethal: 9.6%; HT1080 IDH1KD tx: 5.0%; TDP1 cell CPT: 24.7%; TDP1 cell noCPT: -5.2%

What do the screens show for `ClC(=Nc1cccc2ccccc12)N(c1ccccc1)c1ccccc1`?
TDP1 cell CPT: 17.8µM*; TDP1 cell noCPT: 11.2µM*

How did Cc1nn(-c2ccccc2)c(C)c1/C=N/n1c(-c2ccc(Cl)cc2)n[nH]c1=S do in these assays?
IL1B secr inh: 22.1; HT1080NT lethal: -10.1%; HT1080 IDH1KD tx: -9.3%; TDP1 cell CPT: inconclusive; TDP1 cell noCPT: 16.4µM*

What do the screens show for `CN(CCOc1ccccc1)C(=O)c1ccc(F)c(S(=O)(=O)N2CCOCC2)c1`?
IL1B secr inh: 2.8; HT1080NT lethal: 7.1%; HT1080 IDH1KD tx: 11.7%; TDP1 cell CPT: -0.8%; TDP1 cell noCPT: -20.4%

How did O=C(NC(=S)NCC1CCCO1)c1ccccc1[N+](=O)[O-] (centres undefined) do in these assays?
IL1B secr inh: 20.5; HT1080NT lethal: 13.0%; HT1080 IDH1KD tx: 12.5%; TDP1 cell CPT: 3.9%; TDP1 cell noCPT: -7.1%

Results for CNc1cncc(-c2cccnc2)n1 ?
IL1B secr inh: -0.6; HT1080NT lethal: inconclusive; HT1080 IDH1KD tx: 1.8%; TDP1 cell CPT: -4.1%; TDP1 cell noCPT: -0.1%

How did C=CCSc1nnc(NC(=O)c2c(CC)noc2C)s1 do in these assays?
IL1B secr inh: 39.6; HT1080NT lethal: 7.2%; HT1080 IDH1KD tx: 2.0%; TDP1 cell CPT: 7.2%; TDP1 cell noCPT: -21.2%
